# In the antibiotic and cytotoxicity screens of Wong et al. (2023):
# Out of some 39,000 compounds screened, about 3,300 (8.5%) were called active. The full list was thinned out, with actives kept by preference.
# System: HepG2
# Assay: cytotoxicity call (relative viability < 0.9)
# Settings: 10 µM
row,SMILES,cytotoxicity call
1,O=C(CCN1CCNCC1)N1CCCCC1,inactive
2,C[C@H](CO)N1C[C@H](C)[C@H](CN(C)C(=O)Nc2ccc3c(c2)OCO3)Oc2c(NC(=O)C3CCOCC3)cccc2C1=O,inactive
3,C[C@@H]1CN([C@@H](C)CO)C(=O)Cc2cc(NC(=O)Nc3ccc(F)cc3)ccc2O[C@@H]1CN(C)Cc1ccc(Oc2ccccc2)cc1,inactive
4,O=C1CC[C@@H](C(=O)N2CSC[C@H]2C(=O)O)N1,inactive
5,Cn1c(Nc2ccc(C(F)(F)F)cc2)nc2cc(Oc3ccnc(-c4ncc(C(F)(F)F)[nH]4)c3)ccc21,active
6,C[C@@H]1CCCCO[C@@H](CN(C)C(=O)CCCN(C)C)[C@@H](C)CN([C@@H](C)CO)C(=O)c2cc(N(C)C)ccc2O1,inactive
7,C=CCOC(=O)[C@@H]1[C@H]2C(=O)O[C@H](c3ccccc3)[C@H](c3ccccc3)N2[C@H](c2ccc(OCCOC(=O)[C@H]3C[C@H]4C(=O)NCC(=O)N4[C@H]3c3cccc(OCCO)c3)cc2)[C@@]12C(=O)Nc1ccc(I)cc12,inactive
8,CCOc1ccc(C(=O)Nc2ccc(S(=O)(=O)N3CCCC[C@@H]3c3cccnc3)cc2)cc1OCC,inactive
9,O=C(C[C@H]1CC[C@@H]2[C@H](COC[C@@H](O)CN2C(=O)Nc2cccc(F)c2)O1)NCCCN1CCOCC1,inactive
10,CC(C)NC(=O)N(C)C[C@@H]1Oc2c(NS(=O)(=O)c3cn(C)cn3)cccc2C(=O)N([C@@H](C)CO)C[C@H]1C,inactive
11,O=C(NCCCN1CCOCC1)C(=O)NC1CC1,inactive
12,C[C@H](CO)N1C[C@H](C)[C@@H](CN(C)S(=O)(=O)c2cccc(F)c2)Oc2ncc(Br)cc2C1=O,inactive
13,C[C@H](CO)N1C[C@H](C)[C@@H](CN(C)Cc2ccc(-c3ccccc3)cc2)Oc2ccc(NS(=O)(=O)c3ccc(F)cc3)cc2C1=O,active
14,C[C@H]1CN([C@@H](C)CO)C(=O)c2cc(NC(=O)CCN3CCOCC3)ccc2O[C@@H]1CN(C)C(=O)Nc1ccc2c(c1)OCO2,inactive
15,CO[C@H]1O[C@H](CO)[C@@H](OC(=O)Nc2cccc(F)c2)[C@H](OC(=O)Nc2ccccc2-c2ccccc2)[C@H]1OC(=O)Nc1ccccc1-c1ccccc1,active
16,C[C@@H]1CCCCO[C@H](CN(C)Cc2ccncc2)[C@H](C)CN([C@@H](C)CO)C(=O)c2cc(NC(=O)Nc3ccc4c(c3)OCO4)ccc2O1,inactive
17,C[C@H](CO)N1C[C@H](C)[C@@H](CN(C)S(=O)(=O)c2ccc(Cl)cc2)Oc2ccc(NC(=O)Nc3cccc4ccccc34)cc2CC1=O,inactive
18,C[C@H](CO)N1C[C@H](C)[C@H](CN(C)S(=O)(=O)c2ccc(Cl)cc2)OCCCC[C@H](C)Oc2ccc(NC(=O)Cc3ccccc3)cc2C1=O,inactive
19,O=C(/C=C/c1ccc(O)c(O)c1)O[C@@H]1C[C@](O)(C(=O)O)C[C@@H](OC(=O)/C=C/c2ccc(O)c(O)c2)[C@H]1OC(=O)/C=C/c1ccc(O)c(O)c1,inactive
20,C[C@@H]1CN([C@@H](C)CO)C(=O)c2cccc(NC(=O)CCCCCC(=O)Nc3ccccc3N)c2O[C@H]1CN(C)CC1CCCCC1,inactive
21,C[C@H](CO)N1C[C@H](C)[C@@H](CN(C)C(=O)NC2CCCCC2)OCCCC[C@H](C)Oc2ccc(NC(=O)Nc3ccc(C(F)(F)F)cc3)cc2C1=O,inactive

row,SMILES,cytotoxicity call
1,C[C@H](CO)N1C[C@H](C)[C@@H](CN(C)Cc2ccc(-c3ccccc3)cc2)Oc2ccc(NC(=O)Cc3ccccc3)cc2CC1=O,inactive
2,C[C@H](CO)N1C[C@H](C)[C@@H](CN(C)Cc2ccccc2F)Oc2cc(C#CC3CC3)ccc2S1(=O)=O,inactive
3,C[C@@H]1CN([C@H](C)CO)C(=O)c2cccc(NC(=O)c3nc4ccccc4s3)c2O[C@@H]1CN(C)CC1CCCCC1,inactive
4,C[C@@H]1CCCCO[C@@H](CN(C)C(=O)Nc2cccc3ccccc23)[C@H](C)CN([C@@H](C)CO)C(=O)c2cc(NC(=O)C3CCCCC3)ccc2O1,inactive
5,COc1ccccc1NC(=O)N(C)C[C@@H]1Oc2ncc(C#CCN(C)C)cc2C(=O)N([C@@H](C)CO)C[C@@H]1C,inactive
6,CC(=O)NCCCC[C@@H]1NC(=O)[C@@H]2C[C@H](C(=O)NCCCCCCNC(=O)CS)[C@H](c3ccc(O)cc3)N2C1=O,inactive
7,C[C@H](CO)N1C[C@H](C)[C@@H](CN(C)Cc2ccc(-c3ccccc3)cc2)Oc2ccc(NC(=O)c3ccncc3)cc2CC1=O,inactive
8,COc1cc2c(cc1O)CCN[C@]21CS[C@@H]2c3c(OC(C)=O)c(C)c4c(c3[C@H](COC1=O)N1[C@@H]2[C@H]2c3c(cc(C)c(OC)c3O)C[C@@H]([C@@H]1O)N2C)OCO4,active
9,N[C@@H](Cc1ccc(O)c(O)c1)C(=O)O,inactive
10,CC(C)C[C@H](N)C(=O)N[C@@H](C)C(=O)O,active
11,C/C=C(\C(C)=N\O)c1ccccc1,inactive
12,CN(C(=O)c1ccc(Cl)c(N2C(=O)CCS2(=O)=O)c1)[C@H]1CCS(=O)(=O)C1,inactive
13,C[C@@H]1CN([C@H](C)CO)C(=O)c2ccccc2-c2ccccc2CO[C@H]1CN(C)C(=O)c1cc(Cl)cc(Cl)c1,inactive
14,Cc1ccc(S(=O)(=O)N(C)C[C@@H]2Oc3ccc(NC(=O)C4CC4)cc3C(=O)N([C@@H](C)CO)C[C@@H]2C)cc1,inactive
15,COc1ccc(CN(C)C[C@@H]2Oc3ccc(NC(=O)CCN4CCOCC4)cc3C(=O)N([C@@H](C)CO)C[C@H]2C)cc1,inactive
16,Cc1noc(C)c1NC(=O)Nc1ccc2c(c1)C(=O)N([C@H](C)CO)C[C@H](C)[C@@H](CN(C)C(=O)Nc1cccc3ccccc13)OCCCC[C@H](C)O2,inactive
17,CCOc1ccc2nc(S(N)(=O)=O)sc2c1,inactive
18,C[C@@H]1CN([C@H](C)CO)C(=O)c2c(c3ccccc3n2C)-c2ccccc2CO[C@H]1CN(C)S(=O)(=O)c1ccc(Cl)cc1,inactive
19,COc1ccc(NC(=O)N(C)C[C@H]2OCCCC[C@H](C)Oc3ccc(NC(=O)NC4CCCCC4)cc3C(=O)N([C@H](C)CO)C[C@@H]2C)cc1,inactive
20,C[C@H](CO)N1C[C@H](C)[C@@H](CN(C)S(=O)(=O)c2ccc(Cl)cc2)Oc2c(NC(=O)Nc3cccc4ccccc34)cccc2C1=O,active
21,C[C@@H]1CN([C@@H](C)CO)C(=O)c2cc(NC(=O)Nc3ccc(C(F)(F)F)cc3)ccc2O[C@@H](C)CCCCO[C@@H]1CN(C)C(=O)NC1CCCCC1,inactive

row,SMILES,cytotoxicity call
1,Cl.O=C(c1ccc(OCCN2CCCCC2)cc1)c1c(-c2ccc(O)cc2)sc2cc(O)ccc12,active
2,Cc1ccc(S(=O)(=O)N(C)C[C@@H]2Oc3cc(C#Cc4ccncc4)ccc3S(=O)(=O)N([C@H](C)CO)C[C@H]2C)cc1,active
3,COc1ccc(NC(=O)Nc2ccc3c(c2)C(=O)N([C@@H](C)CO)C[C@H](C)[C@H](CN(C)S(=O)(=O)c2cccs2)OCCCC[C@@H](C)O3)cc1,inactive
4,C[C@H](CO)N1C[C@H](C)[C@@H](CN(C)S(=O)(=O)c2ccc(Cl)cc2)Oc2ccc(NS(C)(=O)=O)cc2C1=O,inactive
5,C[C@@H]1CCCCO[C@@H](CN(C)CC2CCCCC2)[C@@H](C)CN([C@@H](C)CO)C(=O)c2cc(NS(=O)(=O)c3ccc(Cl)cc3)ccc2O1,active
6,C[C@@H]1CCCCO[C@H](CN(C)Cc2ccc(C(F)(F)F)cc2)[C@@H](C)CN([C@@H](C)CO)C(=O)c2cc(NS(=O)(=O)c3cccs3)ccc2O1,inactive
7,Cc1noc(C)c1S(=O)(=O)N(C)C[C@@H]1OCCCC[C@@H](C)Oc2ccc(NC(=O)Nc3ccc(C(F)(F)F)cc3)cc2C(=O)N([C@H](C)CO)C[C@H]1C,inactive
8,O=C(NCc1ccncc1)C(=O)NC[C@H]1OCCN1S(=O)(=O)c1ccc(F)cc1,inactive
9,CO[C@@H]1CN(C)C(=O)c2cc(NC(=O)C3CC3)ccc2OC[C@H](C)N(C(=O)C2CCOCC2)C[C@@H]1C,inactive
10,C[C@@H]1CN([C@H](C)CO)C(=O)c2cc(NC(=O)C3CCCCC3)ccc2O[C@@H](C)CCCCO[C@H]1CN(C)Cc1ccc(Cl)c(Cl)c1,active
11,C[C@@H]1CN([C@@H](C)CO)C(=O)c2cc(NC(=O)Nc3ccc4c(c3)OCO4)ccc2O[C@@H](C)CCCCO[C@@H]1CN(C)S(=O)(=O)c1cccs1,inactive
12,Cc1c(-c2c(-c3ccc(F)o3)sc3ncnc(O[C@H](Cc4ccccc4OCc4ccnn4CC(F)(F)F)C(=O)O)c23)ccc(OCCN2CCN(C)CC2)c1Cl,active
13,COc1cc2c(cc1OC)CN(CCc1ccc(NC(=O)c3cc(OC)c(OC)cc3NC(=O)c3cnc4ccccc4c3)cc1)CC2,active
14,C[C@@H]1CN([C@@H](C)CO)C(=O)Cc2cc(NS(=O)(=O)c3cn(C)cn3)ccc2O[C@H]1CN(C)S(=O)(=O)c1ccc(Cl)cc1,inactive
15,C[C@@H]1CN([C@@H](C)CO)C(=O)c2cc(C#CCc3ccccc3)cnc2O[C@H]1CN(C)CC1CCOCC1,inactive
16,COc1cccc(S(=O)(=O)Nc2ccc3c(c2)[C@@H]2C[C@H](CC(=O)NC4CCCCC4)O[C@@H](CO)[C@@H]2O3)c1,inactive
17,COc1cccc2c1C(=O)c1c(O)c3c(c(O)c1C2=O)C[C@](O)(C(C)=O)C[C@H]3O[C@H]1C[C@@H](N)[C@@H](O)[C@@H](C)O1,active
18,O=C(N1CCOCC1)[C@@]1(CCS(=O)(=O)c2ccccc2)COC(c2ccc(OCCCO)cc2)=N1,inactive
19,C[C@H]1CN([C@@H](C)CO)C(=O)c2cccc(NC(=O)C3CCCCC3)c2O[C@@H]1CN(C)S(=O)(=O)c1cn(C)cn1,inactive
20,C[C@@H]1CN([C@@H](C)CO)C(=O)CCCn2nncc2CO[C@@H]1CN(C)C(=O)Nc1ccc2c(c1)OCCO2,inactive
